Assay [1] deals with Calcium and integrin-binding protein 1 (Homo sapiens) (UniProt Q99828). As to the kind of experiment: Primary qHTS for Identification of Calcium Integrin Binding Protein 1 (CIB1) Competitor (AID 1508620). Further: top concentration of the series differs between compounds. A digest of the protocol: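 Fluorescence polarization competition: GST-tagged CIB1 (1 uM final) preincubated with compound 15 min at room temperature, then FITC-labelled alphaIIb peptide (100 nM final) added. After 15 min at room temperature, polarization read at Ex 480/Em 540.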
Calcium and integrin-binding protein 1 (Homo sapiens), sequence (Q99828 whole entry, looked up): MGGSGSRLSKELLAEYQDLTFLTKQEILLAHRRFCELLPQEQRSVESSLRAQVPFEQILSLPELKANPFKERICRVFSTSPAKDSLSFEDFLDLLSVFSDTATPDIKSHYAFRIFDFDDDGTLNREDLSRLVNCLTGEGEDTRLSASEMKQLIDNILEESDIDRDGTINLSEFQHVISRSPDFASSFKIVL
(qHTS replaces the single test concentration by a dilution series.)

Assay [2] deals with Rap guanine nucleotide exchange factor 3 (Homo sapiens) (UniProt O95398). Put plainly: Confirmatory qHTS for agonist of cAMP-regulated guanine nucleotide exchange factor 3 (EPAC1) (AID 1645881).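 Further: EPAC1 catalysed release of BODIPY-GDP from Rap1B seen as fluorescence loss; nearly all actives have a fitted effect of over 75% in size.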
Rap guanine nucleotide exchange factor 3 (Homo sapiens), sequence (O95398 whole entry, looked up): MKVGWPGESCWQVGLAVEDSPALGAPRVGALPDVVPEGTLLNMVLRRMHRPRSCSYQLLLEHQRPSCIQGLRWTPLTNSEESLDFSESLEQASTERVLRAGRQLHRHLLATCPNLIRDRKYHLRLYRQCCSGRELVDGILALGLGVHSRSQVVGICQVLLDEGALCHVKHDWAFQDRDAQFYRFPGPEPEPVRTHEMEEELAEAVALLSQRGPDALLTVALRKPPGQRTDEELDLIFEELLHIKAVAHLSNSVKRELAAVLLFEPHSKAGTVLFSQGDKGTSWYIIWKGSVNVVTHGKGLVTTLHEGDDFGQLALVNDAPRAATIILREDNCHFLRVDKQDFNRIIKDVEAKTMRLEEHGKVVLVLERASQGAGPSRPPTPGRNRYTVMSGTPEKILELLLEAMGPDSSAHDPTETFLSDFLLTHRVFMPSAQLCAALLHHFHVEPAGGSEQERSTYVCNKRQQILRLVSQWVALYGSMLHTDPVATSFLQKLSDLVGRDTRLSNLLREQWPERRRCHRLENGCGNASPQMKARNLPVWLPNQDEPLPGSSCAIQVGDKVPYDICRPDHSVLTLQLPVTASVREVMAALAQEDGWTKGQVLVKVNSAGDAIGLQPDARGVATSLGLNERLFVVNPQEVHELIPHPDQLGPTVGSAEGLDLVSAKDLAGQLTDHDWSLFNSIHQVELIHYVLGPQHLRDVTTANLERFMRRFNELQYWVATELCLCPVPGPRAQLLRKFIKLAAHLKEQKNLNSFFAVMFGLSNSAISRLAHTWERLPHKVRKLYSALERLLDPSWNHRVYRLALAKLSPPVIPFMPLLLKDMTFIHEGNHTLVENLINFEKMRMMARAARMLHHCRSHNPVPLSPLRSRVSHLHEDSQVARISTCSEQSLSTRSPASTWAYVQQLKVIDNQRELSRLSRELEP
Assay [3] addresses Rap guanine nucleotide exchange factor 4 (Homo sapiens) (UniProt Q8WZA2). As to the kind of experiment: Confirmatory qHTS for agonist of cAMP-regulated guanine nucleotide exchange factor 4 (EPAC2) (AID 1645884).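 Further: nucleotide exchange releases bodipy-GDP from Rap1 and this lowers its fluorescence; nearly all actives have a fitted effect of over 65% in size.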
Assay [4] shares this target. As to the kind of experiment: Confirmatory qHTS for antagonist of cAMP-regulated guanine nucleotide exchange factor 4 (EPAC2) (AID 1645885). Further: nearly all actives have a fitted effect of over 25% in size.
Assay [5] concerns the target Rap guanine nucleotide exchange factor 3 (Homo sapiens) (UniProt O95398). Put plainly: Counterscreen qHTS for antagonist of cAMP-regulated guanine nucleotide exchange factor 3 (EPAC1) (AID 1645888).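 Further: fluorescence loss as bound BODIPY-GDP is released from Rap1B.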 Summed up: (§1)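 Rap1B–BODIPY-GDP (250 nM) with 50 uM GDP; compounds pin-transferred to 9.74 nM–152 uM final (activator) or from 7.32 nM upwards (inhibitor). Fluorescence Ex/Em 480/540 nm read at 5 and 30 min, then after adding cAMP or buffer, at room temperature.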
On the technique in general: Counterscreens check selectivity or assay interference.

Assay [6] shares this target. As to the kind of experiment: Counterscreen qHTS for agonist of cAMP-regulated guanine nucleotide exchange factor 3 (EPAC1) (AID 1645889). Further: nearly all actives have a fitted effect of over 40% in size. A digest of the protocol:
as §1

Assay [7] addresses Mitogen-activated protein kinase 10 (Mus musculus) (UniProt Q61831). Put plainly: JNK3 AlphaScreen Assay (AID 530; active means well fitted curve in either direction with a large enough effect, not every such curve was filed as active;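 further: kinase came from lysate of stimulated human HepG2 cells; signal reports phosphorylation of biotinylated GST-cJun 1-79 at Ser73 with 10 µM ATP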). Summed up:
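qHTS format: compounds tested as titrations against IL-1beta/TNF-alpha-activated HepG2 lysate JNK3 with biotin-GST-cJun substrate and 10 uM ATP at room temperature. Loss of anti-phospho-cJun AlphaScreen signal indicates inhibition.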
A general note: Alpha assays give light when donor and acceptor beads are brought close together.

Assay [8] concerns the target Cytochrome P450 3A4 (Homo sapiens) (UniProt P08684). Put plainly: qHTS Assay for Inhibitors and Substrates of Cytochrome P450 3A4 (AID 884). Further: nearly all actives have a fitted effect of over 50% in size. Further: potency means the concentration at half of the fitted maximal effect. A digest of the protocol:
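20 nM human CYP3A4 with 25 uM Luciferin-PPXE (at KM) in 200 mM KPO4, preincubated 10 min with compound; NADPH regeneration started a 60 min RT reaction. Luciferin detected by luminescence, normalized to 57 uM ketoconazole as full inhibition.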

The nature of assay [9]: AP1 Signaling Pathway (AID 357; active means well fitted curve in either direction with a large enough effect, not every such curve was filed as active;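 further: ME-180 reporter cells stimulated with EGF at its EC50 level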). The conditions noted are these: ME-180 (cervical carcinoma) AP-1-bla reporter, EGF-induced, beta-lactamase ratio, 5 h; at 7.69 µM (top of the series) unless noted. Summed up:
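Titration-series screen for positive or negative modulators of EC50 EGF-induced signaling in ME-180 cells carrying an AP-1-driven beta-lactamase reporter. After 5 hours at 37 degrees Celsius, CCF4 460nm/530nm emission ratio gave %Activity; AC50 values derived.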

Assay [10] is described as follows: NFAT Signaling Pathway (AID 444; active means well fitted curve in either direction with a large enough effect, not every such curve was filed as active;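 further: carbachol stimulus at about its EC50 of 1 µM final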). Conditions: Jurkat NFAT-bla M1, carbachol, beta-lactamase ratio, 5 h; at 7.69 µM (top of the series) unless noted. Summed up:
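Jurkat cells with NFAT-driven β-lactamase reporter and co-expressed M1 receptor, stimulated with carbachol (final 1 uM, ~EC50), compound titration, 5 h at 37 °C. CCF4 loaded 1 h at RT; 460/530 nm ratio gave %activity and AC50.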

Assay [11] addresses Glucocorticoid receptor (Homo sapiens) (UniProt P04150). Put plainly: GR-GFP Redistribution (AID 450;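 active means compounds whose dose series gives a full or clear partial fitted curve of increased nuclear translocation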; further: potency means the concentration at half of the fitted maximal effect). The conditions noted are these: U2OS GR-GFP nuclear translocation, laser cytometry, 2 h.
The target in assay [12] is Glutathione peroxidase 1 (Homo sapiens) (UniProt P07203). Put plainly: Primary qHTS Assay for Inhibitors of Recombinant Selenoprotein Glutathione Peroxidase 1 (GPX1) (AID 1845191). Further: nearly all actives have a fitted effect of over 65% in size. A digest of the protocol:
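GR-coupled assay: compounds preincubated 30 min at room temperature with GPX1, then reaction started with CHP; final 10 nM GPX1, 1 mM GSH, 0.5 mM CHP, 0.5 mM NADPH, 100 nM GR, 0.01% BSA, pH 7.5 Tris buffer. NADPH fluorescence (340/450 nm) read at 0 and 15 min.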

Assay [13] has as its target Cytochrome P450 3A4 (Homo sapiens) (UniProt P08684). Put plainly: qHTS Assay for Activators of Cytochrome P450 3A4 (AID 885). Further: nearly all actives have a fitted effect of over 65% in size. Further: potency means the concentration at half of the fitted maximal effect. Summed up: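 20nM CYP3A4 + 25uM Luciferin-PPXE (=KM), 200mM KPO4; cpd 10 min RT; NADPH regen, 60 min RT; stop w/ detection buffer, 20 min; luminescence. Normalized to 57 uM ketoconazole.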

Here are results for 14 compounds from PubChem BioAssay (NCATS).

SMILES strings stand for the structures. Unmarked numbers belong to inactive results. Results filed as inconclusive are left out. Where a call stands in place of a potency, no number is given. Calls of active or inactive are those of the source. Unless noted, the call rests on the fitted dose curve; in most records, active means well fitted curve in the direction sought with a large enough effect; inconclusive means small, poorly fitted or top-dose-only effect, or another doubt; inactive means no such curve, though single readings can be large; an effect the other way counts as inactive or inconclusive.

Cytochrome P450 3A4 (Homo sapiens), sequence (P08684 whole entry, looked up): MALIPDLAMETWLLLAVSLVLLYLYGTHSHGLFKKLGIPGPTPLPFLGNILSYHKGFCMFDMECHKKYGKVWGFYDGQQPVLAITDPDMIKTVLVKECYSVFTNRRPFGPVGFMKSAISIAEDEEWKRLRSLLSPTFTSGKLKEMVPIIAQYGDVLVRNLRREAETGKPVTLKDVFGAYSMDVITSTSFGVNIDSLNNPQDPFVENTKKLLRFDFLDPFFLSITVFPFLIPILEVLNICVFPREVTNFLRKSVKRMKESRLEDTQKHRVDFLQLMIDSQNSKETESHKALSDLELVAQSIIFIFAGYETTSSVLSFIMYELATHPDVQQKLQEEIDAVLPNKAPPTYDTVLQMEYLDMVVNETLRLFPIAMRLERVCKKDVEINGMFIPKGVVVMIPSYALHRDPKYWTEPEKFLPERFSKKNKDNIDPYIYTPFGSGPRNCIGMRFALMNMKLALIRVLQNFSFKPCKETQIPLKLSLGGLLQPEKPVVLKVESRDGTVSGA
Rap guanine nucleotide exchange factor 4 (Homo sapiens), sequence (Q8WZA2 whole entry, looked up): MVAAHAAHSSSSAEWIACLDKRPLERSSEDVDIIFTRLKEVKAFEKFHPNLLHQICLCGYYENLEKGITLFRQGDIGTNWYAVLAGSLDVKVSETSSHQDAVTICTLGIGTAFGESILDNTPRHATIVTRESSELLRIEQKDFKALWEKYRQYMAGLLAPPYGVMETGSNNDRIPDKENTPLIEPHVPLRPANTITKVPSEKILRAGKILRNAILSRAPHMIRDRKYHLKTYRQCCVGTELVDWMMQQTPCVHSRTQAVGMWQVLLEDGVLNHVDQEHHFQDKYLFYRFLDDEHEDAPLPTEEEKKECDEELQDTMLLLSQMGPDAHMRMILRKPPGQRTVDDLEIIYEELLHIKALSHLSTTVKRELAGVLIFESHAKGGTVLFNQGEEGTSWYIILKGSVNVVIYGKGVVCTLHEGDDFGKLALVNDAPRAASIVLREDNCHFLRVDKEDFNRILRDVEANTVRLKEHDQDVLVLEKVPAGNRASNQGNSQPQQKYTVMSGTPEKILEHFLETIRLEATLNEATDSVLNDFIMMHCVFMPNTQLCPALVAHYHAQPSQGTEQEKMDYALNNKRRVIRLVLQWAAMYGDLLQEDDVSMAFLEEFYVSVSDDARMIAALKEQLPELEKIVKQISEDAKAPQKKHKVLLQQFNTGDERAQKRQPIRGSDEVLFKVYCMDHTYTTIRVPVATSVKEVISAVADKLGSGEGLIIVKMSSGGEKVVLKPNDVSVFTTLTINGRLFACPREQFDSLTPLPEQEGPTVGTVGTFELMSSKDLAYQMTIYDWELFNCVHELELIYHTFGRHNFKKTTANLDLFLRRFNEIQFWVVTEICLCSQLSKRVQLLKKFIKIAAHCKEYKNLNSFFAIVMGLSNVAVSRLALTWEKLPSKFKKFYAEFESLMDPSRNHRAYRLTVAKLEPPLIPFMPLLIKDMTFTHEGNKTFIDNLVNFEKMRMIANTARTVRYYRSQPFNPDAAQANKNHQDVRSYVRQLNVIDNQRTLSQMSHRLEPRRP
Glutathione peroxidase 1 (Homo sapiens), sequence (P07203 whole entry, looked up): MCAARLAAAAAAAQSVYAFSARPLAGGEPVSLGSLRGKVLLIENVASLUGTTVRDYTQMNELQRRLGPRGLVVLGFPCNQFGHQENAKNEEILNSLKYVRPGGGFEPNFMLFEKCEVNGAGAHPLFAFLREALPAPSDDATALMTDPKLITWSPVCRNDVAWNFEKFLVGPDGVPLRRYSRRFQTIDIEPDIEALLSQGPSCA
Glucocorticoid receptor (Homo sapiens), sequence (P04150 whole entry, looked up): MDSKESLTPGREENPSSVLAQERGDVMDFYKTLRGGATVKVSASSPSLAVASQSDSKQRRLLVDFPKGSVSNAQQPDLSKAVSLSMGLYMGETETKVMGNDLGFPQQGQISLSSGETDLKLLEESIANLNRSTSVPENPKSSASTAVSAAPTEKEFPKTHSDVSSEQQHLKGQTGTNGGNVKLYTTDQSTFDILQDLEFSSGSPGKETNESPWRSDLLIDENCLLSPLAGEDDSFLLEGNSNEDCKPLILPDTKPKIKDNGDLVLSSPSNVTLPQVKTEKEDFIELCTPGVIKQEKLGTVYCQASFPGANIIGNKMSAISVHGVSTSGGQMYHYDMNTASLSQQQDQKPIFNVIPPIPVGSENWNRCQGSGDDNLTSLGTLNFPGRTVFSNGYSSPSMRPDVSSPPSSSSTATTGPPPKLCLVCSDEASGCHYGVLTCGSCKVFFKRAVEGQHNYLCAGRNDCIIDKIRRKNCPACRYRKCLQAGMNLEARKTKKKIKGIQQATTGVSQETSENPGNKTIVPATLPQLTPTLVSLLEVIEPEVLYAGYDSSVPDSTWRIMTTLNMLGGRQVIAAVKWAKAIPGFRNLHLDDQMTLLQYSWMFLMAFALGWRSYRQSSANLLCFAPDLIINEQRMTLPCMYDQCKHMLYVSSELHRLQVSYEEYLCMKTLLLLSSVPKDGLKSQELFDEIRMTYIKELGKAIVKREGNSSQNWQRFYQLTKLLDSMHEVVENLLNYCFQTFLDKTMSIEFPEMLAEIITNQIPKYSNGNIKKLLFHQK

On to `CC(=O)NC(c1cc(Cl)c2ccccc2c1O)C(C)C` (configuration not stated), for which the Potency result in assay [1] is “inactive”. The compound was classed as inactive in [2] and in assay [5]. The activation in assay [3] is 9.17% [at 17.1 µM]; in assay [6], 8.27% [at 30.8 µM]. Also, the activity change, negative = inhibition in [4] was -39.3% [at 12.7 µM].

For `Cc1nc(N2CCOCC2)c2nc(-c3ccccc3)n(CCN(C)C)c2n1`, the result in assay [7] was inactive. Further, the Potency entry in assay [8] and in [1] was “inactive” each time.

In the case of `CCC(=O)NC(c1cc(Cl)c2ccccc2c1O)C(C)C` (configuration not stated), the Potency result in [1] and in [4] was “inactive” each time. Further, the outcome in assay [2], in assay [3], in [5] and in assay [6] was inactive.

For `CCCn1c(C)nc2c(NCCCN(CCO)CCO)nc(C)nc21`, the result in assay [7] was inactive. The Potency entry in [1] was “inactive”.

For the compound `COCCNc1nc(C)nc2c1nc(-c1ccccc1)n2CCN(C)C`, the outcome in assay [7] was inactive. In addition, the Potency result in [8] and in [1] was “inactive” throughout.

Consider `COc1ccc(-n2c(C)c(C(C)=O)c3cc(O)ccc32)cc1`, for which the results for the activity change, negative = inhibition in assay [9] and in assay [10] were -14.7% [at 17.2 µM] and 1.89% [at 17.2 µM], respectively. Moreover, in [11], the Potency is > 20.6 µM. In addition, the Potency entry in assay [1] was “inactive”.

Regarding `Cc1noc(CN(C)c2ncnc3ccc(-c4ccc5c(c4)OCO5)cc23)n1`, the Potency result in [1] and in assay [12] was “inactive” throughout.

As for `CCCn1c(-c2ccc(F)cc2)nc2c(NCCN3CCCC3)nc(C)nc21`, the outcome in [7] was inactive. Besides, the Potency entry in assay [8] and in assay [1] was “inactive” each time.

Consider `CCCn1c(-c2ccc(F)cc2)nc2c(NCCN3CCOCC3)nc(C)nc21`, for which the call in [7] was inactive. Further, the Potency in assay [8] was 7.94 µM (active). Moreover, the Potency entry in assay [13] and in assay [1] was “inactive” throughout.

For the compound `CCCn1c(-c2ccc(F)cc2)nc2c(NCCN(C(C)C)C(C)C)nc(C)nc21`, the compound was called inactive in [7]. Further, the Potency entry in assay [13] and in [1] was “inactive” in each case.

Turning to `CCCn1c(C)nc2c(NCCN3CCCC3)nc(C)nc21`, the result in assay [7] was inactive. The Potency result in assay [8] and in [1] was “inactive” in each case. The Potency in assay [13] is 15.8 µM (active).

Regarding `COCCN(CCOC)c1nc(C)nc2c1nc(-c1ccccc1)n2CCN1CCOCC1`, in assay [7], the result was inactive. In [8], the Potency is 1 µM (active). For the same compound, the Potency entry in [13] and in assay [1] was “inactive” each time.

For `CCCn1c(-c2ccc(F)cc2)nc2c(NCC(C)(C)CN(C)C)nc(C)nc21`, the call in assay [7] was inactive. Further, the Potency in assay [8] was 15.8 µM (active). Also, the Potency entry in [13] and in assay [1] was “inactive” in each case.

For the compound `CCN1CCCC1Cn1c(-c2ccccc2)nc2c(N(CCOC)CCOC)nc(C)nc21` (configuration not stated), the result in [7] was inactive. The Potency in assay [8] was 15.8 µM (active). The Potency result in assay [13] and in assay [1] was “inactive” in each case.
